ATXN viability: Viability Counterscreen for Primary qHTS for Inhibitors of ATXN expression. S2 cells (HEK-293 line with an ATXN2-luciferase reporter) viability, CellTiter-Fluor protease fluorescence, 24 h. Potency, µM (highest dose often 56.7 µM), usual class: cytotoxic. 400,000 tested, 0.49% active. AID 651635, 2014; note: nearly all actives have a fitted effect of over 40% in size
TDP1 cell noCPT: qHTS for Inhibitors of human tyrosyl-DNA phosphodiesterase 1 (TDP1): qHTS in cells in absence of CPT | DT40 Tdp1-/- hTDP1 cells, no CPT, ATP luminescence, 48 h | 420,000 tested, 15% active | Potency, µM (titrated, usually from 46.2 µM), hits mostly inhibitors | AID 686978, 2013; note: nearly all actives have a fitted effect of over 55% in size
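A cellular qHTS used chicken DT40 cells lacking endogenous Tdp1 but carrying stably transfected human TDP1. Compounds were applied without camptothecin, and cell growth kinetics were judged by ATP-dependent luminescence after ≥48 hr.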
ATXN2 expr inh: Primary qHTS for Inhibitors of ATXN expression | HEK-293 ATXN2-luciferase reporter, luminescence, 24 h | Potency, µM (highest dose often 57 µM), hits mostly inhibitors | 360,000 tested, 0.72% active | AID 1745845, 2022; note: nearly all actives have a fitted effect of over 55% in size
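ATXN2-luciferase reporter cells (luciferase flanked by upstream and downstream ATXN2 gene portions) were treated 24 h at 37 °C with compounds at up to 57 uM. SteadyGlo luminescence gave expression; GF-AFC fluorescence gave viability.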
TDP1 cell CPT: qHTS for Inhibitors of human tyrosyl-DNA phosphodiesterase 1 (TDP1): qHTS in cells in presence of CPT. chicken DT40 Tdp1-/-;hTDP1 cells + 20 nM CPT, ATP luminescence, 48 h. Potency, µM (titrated, usually from 46.2 µM), hits mostly inhibitors. 420,000 tested, 12% active; note: nearly all actives have a fitted effect of over 55% in size
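Cell growth measured by CellTiter-Glo luminescence after a minimum 48 h, 37 C compound exposure with 20 nM CPT in Tdp1-knockout DT40 cells stably expressing hTDP1, seeded 400/well; qHTS titration format.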
HepG2 viability: qHTS for Inhibitors of TGF-b: Cytotox Counterscreen. HepG2 CAGA-GFP viability, ATP luminescence, 18 h. Potency, µM (doses to about 46.1 µM), actives largely listed as cytotoxic. 410,000 tested, 0.76% active. AID 588856, 2011
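CellTiter-Glo luminescence gave cytotoxicity after 18 hours at 37 degrees C. The cells were HepG2 CAGA-GFP in 1% FBS DMEM, stimulated with 500 pg/mL TGF-beta after compound addition. %Activity was normalised to no-cell wells (complete cell-killing) and DMSO (no toxicity), and curves were fitted and classified.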
TGFb inhibitor: qHTS for Inhibitors of TGF-b; 410,000 tested, 1.2% active; Potency, µM (doses to about 46.1 µM), usual class: inhibitors; HepG2 CAGA-GFP TGF-b/SMAD3 reporter, GFP fluorescence, 18 h; TGF-beta stimulated, 500 pg/mL final; AID 588855, 2011; note: nearly all actives have a fitted effect of over 65% in size
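Cell-based qHTS in HEPG2 carrying a CAGA-GFP Smad reporter; compounds added before 500 pg/mL final TGF-beta, 18 h incubation at 37 degrees C, GFP fluorescence quantified per cell by imaging cytometry.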
Large screens that a line does not name were inactive. Shown are actives, neighbours in structure and some others; about 17% of the full set was active somewhere. Calls come from the whole dose curve; as a rule, active = well fitted curve in the direction sought with a large enough effect; inconclusive = small, poorly fitted or top-dose-only effect, or another doubt; inactive = no such curve, though single readings can be large; an effect the other way counts as inactive or inconclusive.

CC(=O)n1c2c(c3ccccc31)OC(N)=C(C#N)C2c1cccc(Cl)c1Cl (stereo unspecified)	ATXN viability inconclusive, TDP1 cell noCPT 7.3µM, TDP1 cell CPT 15µM (no result: ATXN2 expr inh)
Clc1ccc(-c2nnc(CSc3nnc(-c4cccs4)n3Cc3ccccc3)o2)cc1	ATXN viability inconclusive, TDP1 cell noCPT 2.9µM, TDP1 cell CPT 6.5µM, TGFb inhibitor inconclusive (no result: ATXN2 expr inh)
Cc1cccc(N2CCN(C(=O)C3CCCN(S(=O)(=O)c4cnc[nH]4)C3)CC2C)c1 (stereo unspecified)	TDP1 cell noCPT inconclusive, TDP1 cell CPT inconclusive
N=c1n(Cc2ccccc2)c2ccccc2n1CC(O)c1ccco1 (stereo unspecified)	TDP1 cell noCPT 23µM, TDP1 cell CPT 21µM, TGFb inhibitor inconclusive
Cc1ccc(NC(=O)C(=O)NCC(c2cccnc2)N2CCN(Cc3ccccc3)CC2)cc1C (stereo unspecified)	TDP1 cell noCPT 16µM, TDP1 cell CPT 16µM
O=C(/C=C/c1cccc(O)c1)c1ccc(N2CCOCC2)cc1	ATXN viability inconclusive, TDP1 cell noCPT 15µM, TDP1 cell CPT inconclusive, TGFb inhibitor inconclusive (no result: ATXN2 expr inh)
COc1ccc(NC(=O)CN(C)S(=O)(=O)c2ccc3c(c2)c(=O)n(C)c(=O)n3C)cc1	TDP1 cell noCPT inconclusive, TDP1 cell CPT inconclusive, TGFb inhibitor inconclusive
CCCCN(C(=O)c1cc(S(=O)(=O)N2CCOCC2)ccc1Cl)c1c(N)n(CC(C)C)c(=O)[nH]c1=O	none
COc1cccc(CC2(CO)CCCN(Cc3cc(F)ccc3-n3cccn3)C2)c1 (stereo unspecified)	TDP1 cell noCPT inconclusive, TDP1 cell CPT inconclusive
CN(C)S(=O)(=O)c1cccc(NC(=O)CSc2cccc3cccnc23)c1	TDP1 cell noCPT 3.26µM, ATXN2 expr inh inconclusive, TDP1 cell CPT 3.66µM, HepG2 viability 15.8µM, TGFb inhibitor inconclusive (no result: ATXN viability)
Cc1cccc(-c2nc3c4ccccc4nc(NCc4ccc(Cl)cc4)n3n2)c1	none (no result: ATXN viability, ATXN2 expr inh)
O=C(NCc1ccccc1Cl)c1ccc(NC(=O)c2nsc3ccccc23)cc1	TDP1 cell noCPT 18µM, TDP1 cell CPT 18µM
COc1cccc(CNC(=O)[C@@H]2CCCN2C(=O)[C@@H]2CCCN2C(=O)c2c(F)cccc2F)c1	none (no result: HepG2 viability, TGFb inhibitor)
O=C(CSc1nc(=O)[nH]c2c1CCC2)NCc1ccc(Cl)cc1	none (no result: ATXN viability, ATXN2 expr inh)
Cc1cccc(OCc2nnc(SCC(=O)N3CCCC3)o2)c1	none
N=c1c(C(=O)NC2CCCC2)cc2c(=O)n3ccccc3nc2n1Cc1ccccc1	TDP1 cell noCPT inconclusive, TDP1 cell CPT inconclusive (no result: ATXN viability, ATXN2 expr inh)
Cc1ccnc(NC(=O)c2ccccc2NC(=O)c2ccc(Cl)cc2Cl)c1	TDP1 cell noCPT 1.8µM, TDP1 cell CPT 3.7µM, TGFb inhibitor inconclusive (no result: ATXN viability, ATXN2 expr inh)
C=CCn1c(=O)c2ccccc2n2c(SCC(=O)Nc3sc(C)c(CC)c3C(=O)OCC)nnc12	TDP1 cell noCPT 16µM, TDP1 cell CPT inconclusive
CCc1ccc(S(=O)(=O)NCCc2csc3nc(-c4ccccc4)nn23)s1	TDP1 cell noCPT 23.1µM, TDP1 cell CPT 20.6µM (no result: ATXN viability, ATXN2 expr inh)
CC(O)(c1ccc(F)c(F)c1)c1nc(-c2cnc3ccccc3c2)cs1 (stereo unspecified)	TDP1 cell noCPT 15µM, TDP1 cell CPT 16µM, TGFb inhibitor 16µM
O=S1(=O)CCOC[C@H](c2ccccc2)N1Cc1ccc(Cl)c(Cl)c1	TDP1 cell noCPT inconclusive, TDP1 cell CPT inconclusive, TGFb inhibitor inconclusive (no result: ATXN viability, ATXN2 expr inh)
CCOc1ccc(-c2onc(C(F)(F)F)c2-c2cscn2)c(O)c1	TDP1 cell noCPT inconclusive, TDP1 cell CPT 11µM
COc1cccc(C2CC(=O)Nc3cc4c(cc32)OCCO4)c1OC (stereo unspecified)	TDP1 cell noCPT 18.4µM, TDP1 cell CPT 20.6µM (no result: ATXN viability, ATXN2 expr inh)
Cc1nc2c(c(=O)c3ccccc3n2C)c(=O)n1-c1ccc(F)cc1	TDP1 cell noCPT inconclusive (no result: ATXN2 expr inh)
COc1ccc(F)cc1CN1CCN(c2ncnc3scc(-c4ccccc4)c23)CC1	TDP1 cell noCPT 16µM, TDP1 cell CPT 15µM
CC[C@H](CC[C@@H](C)[C@H]1CC[C@H]2[C@@H]3CC=C4C[C@@H](O)CC[C@]4(C)[C@@H]3CC[C@]12C)C(C)C	none (no result: ATXN viability, TDP1 cell noCPT, TDP1 cell CPT, HepG2 viability, TGFb inhibitor)

Assay outcomes as filed in PubChem BioAssay.
